The results in this text go back to ChEMBL document CHEMBL4513139, “CO-ADD screening of University of Strathclyde (UK) compounds”.

Measured potencies and affinities stand elsewhere.

The first experiment deals with Staphylococcus aureus. To be noted: Concentration 32 ug.mL-1; ASSAY_TEST Inhibition of Bacterial Growth; detection method Absorption (OD600); MEDIA CAMHB; plate type 384well; NBS; CORNING #3640; time 18 hr.
With `Cc1ncc(Cn2cc(CO)nn2)c(N)n1`, the Inhibition – broadly, the relative decrease from the control value, in per cent – was 15.8%.
The same measure, in the same setting: the result for `CC(=O)Nc1cc(C(=O)Nc2cc(C(=O)Nc3cc(C(=O)NCCCN(C)C)n(C)c3)n(C)c2)n(C)c1.O=C(O)C(F)(F)F` reads 20.29%; that for `Cc1ncc(CNc2ccc(Cl)cc2)c(N)n1`, -1.15%; that for `COc1cccc(/C=C/c2ccc(C(=O)Nc3cc(C(=O)Nc4cc(C(=O)NCCN(C)C)n(C)c4)n(C)c3)cc2)c1.O=C(O)C(F)(F)F`, 98.95%.
As for `Cc1ncc(CNc2cccc(F)c2)c(N)n1`, the Inhibition came out at 13.69%.
The same measure, in the same setting: the result for `CN(C)CCCNC(=O)c1cc(NC(=O)c2cc(NC(=O)c3cc4ccccc4cn3)cn2C)cn1C.O=C(O)C(F)(F)F` reads 20.5%; that for `CCOC(=O)c1cc(NC(=O)c2cc(NC(=O)c3sc(N)nc3C(F)(F)F)cn2C)cn1C`, 23.52%; that for `CC(C)CCc1sc(NC(=O)c2cc(NC(=O)c3ccc(/C=C/c4cc5ccccc5nc4Cl)cc3)cn2C)nc1C(=O)NCCN1CCOCC1.O=C(O)C(F)(F)F`, 1.02%.
The same measure, in the same setting: with `Cn1cc(NC(=O)c2cc(NC(=O)c3ccc(/C=C/c4cccc(F)c4)cc3)cn2C)cc1C(=O)NCCN1CCOCC1.O=C(O)C(F)(F)F` the figure was 33.99%.
As for `Cc1ncc(CNc2ccc(C(C)(C)C)cc2)c(N)n1`, the Inhibition is on record as -2.14%.
Still for that read-out and setting: the result for `Cc1ncc(Cn2cc(CC(N)C(=O)O)nn2)c(N)n1.Cl` (stereo not given) reads -6.04%.
`COC(=O)c1ccc(C(=O)Nc2cc(C(=O)Nc3cc(C(=O)NCCN4CCOCC4)n(C)c3)n(C)c2)cc1.O=C(O)C(F)(F)F`: the Inhibition is reported as 12.57%.
Still for that read-out and setting: the result for `CN(C)CCCNC(=O)c1cc(NC(=O)c2cc(NC(=O)c3ccc(C(=O)O)cc3)cn2C)cn1C.O=C(O)C(F)(F)F` reads 10.82%.
On the same count and under the same terms, the result for `Cc1ncc(CO)c(N)n1` reads 1.81%; that for `COCCOC1CCN(C(=O)c2cc(NC(=O)c3cc(NC(=O)c4ccc(/C=C/c5cnc6ccccc6c5)cc4)cn3C)cn2C)CC1`, 5.5%; that for `CN(C)CCCNC(=O)c1cc(NC(=O)c2cc(NC(=O)c3cc(NC(=N)N)cn3C)cn2C)cn1C.O=C(O)C(F)(F)F.O=C(O)C(F)(F)F`, 14.94%.
The same measure, in the same setting: with `Cn1cc(NC(=O)c2cc(NC(=O)c3sc(N)nc3C(F)(F)F)cn2C)cc1C(=O)NCCN1CCOCC1.O=C(O)C(F)(F)F` the figure was 12.04%; with `CC(C)n1cc(NC(=O)c2cc(NC(=O)c3cc(NC=O)cn3C(C)C)cn2C)cc1C(=O)NCCCN(C)C.O=C(O)C(F)(F)F`, 2.98%; with `CC(C)CCn1cc(NC(=O)c2cc(NC(=O)c3cc(NC(=N)c4ccccc4)cn3C)cn2C)cc1C(=O)NCCCN(C)C.O=C(O)C(F)(F)F.O=C(O)C(F)(F)F`, 22.24%.
For the compound `Cc1ncc(Cn2cc(CCO)nn2)c(N)n1`, the Inhibition amounted to 21.55%.

The next experiment relates to Escherichia coli. Conditions: Concentration 32 ug.mL-1; ASSAY_TEST Inhibition of Bacterial Growth; detection method Absorption (OD600); MEDIA CAMHB; plate type 384well; NBS; CORNING #3640; time 18 hr.
As to `CC(=N)Nc1cc(C(=O)Nc2cc(C(=O)Nc3cc(C(=O)NCCN4CCOCC4)n(C)c3)n(C)c2)n(C)c1.O=C(O)C(F)(F)F.O=C(O)C(F)(F)F`, the Inhibition is listed as -8.61%.
In the case of `COc1cccc(C(=N)Nc2cc(C(=O)Nc3cc(C(=O)NCCC(=N)N)n(C)c3)n(C)c2)c1.O=C(O)C(F)(F)F.O=C(O)C(F)(F)F`, the Inhibition is 3.74%.
`CC(C)CCc1sc(NC(=O)c2cc(NC(=O)c3ccc(/C=C/c4cc5ccccc5nc4On4nnc5ccccc54)cc3)cn2C)nc1C(=O)NCCN1CCOCC1.O=C(O)C(F)(F)F`: the Inhibition was -13.53%.
The same measure, in the same setting: with `CC(C)CCc1sc(NC(=O)c2cc(NC(=O)c3cc(NC(=O)CCC(=O)O)cn3C)cn2C)nc1C(=O)NCCCN(C)C.O=C(O)C(F)(F)F` the figure was -16.63%; with `CC(C)c1sc(N)nc1C(=O)Nc1cc(C(=O)Nc2cc(C(=O)NCCN3CCOCC3)n(C)c2)n(C)c1.O=C(O)C(F)(F)F`, -18.06%.
The same measure, in the same setting: the result for `Cc1ncc(Cn2cc(CCCN)nn2)c(N)n1.Cl` reads -28.01%.
For the compound `COc1cccc(C(=N)Nc2cc(C(=O)Nc3cc(C(=O)Nc4cc(C(=O)NCCCN5CCOCC5)n(C)c4)n(C)c3)n(C)c2)c1.O=C(O)C(F)(F)F.O=C(O)C(F)(F)F`, the Inhibition is listed as -6.36%.
The same measure, in the same setting: the result for `Cc1ccc(S(=O)(=O)NCCc2cn(Cc3cnc(C)nc3N)nn2)cc1` reads -13.92%; that for `CCOC(=O)CCC(NC(=O)c1ccc(NCc2cn(Cc3cnc(C)nc3N)nn2)cc1)C(=O)OCC` (stereo not given), -21.48%.
On to `CC(=O)Nc1cc(C(=O)Nc2cc(C(=O)Nc3cc(C(=O)NCCCN(C)C)n(CCC(C)C)c3)n(C)c2)n(C)c1.O=C(O)C(F)(F)F`, for which the Inhibition is recorded as -19.43%.
Regarding `Cc1ncc(Cn2cc(CO)nn2)c(N)n1`, the Inhibition is -17.13%.
Still for that read-out and setting: the result for `CC(=O)Nc1cc(C(=O)Nc2cc(C(=O)Nc3cc(C(=O)NCCCN(C)C)n(C)c3)n(C)c2)n(C)c1.O=C(O)C(F)(F)F` reads -5.37%; that for `Cc1ncc(CNc2ccc(Cl)cc2)c(N)n1`, 2.07%; that for `COc1cccc(/C=C/c2ccc(C(=O)Nc3cc(C(=O)Nc4cc(C(=O)NCCN(C)C)n(C)c4)n(C)c3)cc2)c1.O=C(O)C(F)(F)F`, 88.16%.
Same read-out and setting: the result for `Cc1ncc(CNc2cccc(F)c2)c(N)n1` reads 3.54%; that for `CN(C)CCCNC(=O)c1cc(NC(=O)c2cc(NC(=O)c3cc4ccccc4cn3)cn2C)cn1C.O=C(O)C(F)(F)F`, -10.84%.
For the compound `CCOC(=O)c1cc(NC(=O)c2cc(NC(=O)c3sc(N)nc3C(F)(F)F)cn2C)cn1C`, the Inhibition was -5.76%.
`CC(C)CCc1sc(NC(=O)c2cc(NC(=O)c3ccc(/C=C/c4cc5ccccc5nc4Cl)cc3)cn2C)nc1C(=O)NCCN1CCOCC1.O=C(O)C(F)(F)F`: the Inhibition is -19.26%.
On the same count and under the same terms, with `Cn1cc(NC(=O)c2cc(NC(=O)c3ccc(/C=C/c4cccc(F)c4)cc3)cn2C)cc1C(=O)NCCN1CCOCC1.O=C(O)C(F)(F)F` the figure was -7.74%; with `Cc1ncc(CNc2ccc(C(C)(C)C)cc2)c(N)n1`, -7.27%; with `Cc1ncc(Cn2cc(CC(N)C(=O)O)nn2)c(N)n1.Cl` (stereo not given), -16.87%.
For the compound `COC(=O)c1ccc(C(=O)Nc2cc(C(=O)Nc3cc(C(=O)NCCN4CCOCC4)n(C)c3)n(C)c2)cc1.O=C(O)C(F)(F)F`, the Inhibition was -5.56%.
For `CN(C)CCCNC(=O)c1cc(NC(=O)c2cc(NC(=O)c3ccc(C(=O)O)cc3)cn2C)cn1C.O=C(O)C(F)(F)F`, the Inhibition is on record as -6.1%.
With `Cc1ncc(CO)c(N)n1`, the Inhibition is recorded as -19.21%.
Same read-out and setting: the result for `COCCOC1CCN(C(=O)c2cc(NC(=O)c3cc(NC(=O)c4ccc(/C=C/c5cnc6ccccc6c5)cc4)cn3C)cn2C)CC1` reads 7.07%; that for `CN(C)CCCNC(=O)c1cc(NC(=O)c2cc(NC(=O)c3cc(NC(=N)N)cn3C)cn2C)cn1C.O=C(O)C(F)(F)F.O=C(O)C(F)(F)F`, -3.99%; that for `Cn1cc(NC(=O)c2cc(NC(=O)c3sc(N)nc3C(F)(F)F)cn2C)cc1C(=O)NCCN1CCOCC1.O=C(O)C(F)(F)F`, -24.64%.
With `CC(C)n1cc(NC(=O)c2cc(NC(=O)c3cc(NC=O)cn3C(C)C)cn2C)cc1C(=O)NCCCN(C)C.O=C(O)C(F)(F)F`, the Inhibition is on record as -12.14%.
The same measure, in the same setting: with `CC(C)CCn1cc(NC(=O)c2cc(NC(=O)c3cc(NC(=N)c4ccccc4)cn3C)cn2C)cc1C(=O)NCCCN(C)C.O=C(O)C(F)(F)F.O=C(O)C(F)(F)F` the figure was -19.15%; with `Cc1ncc(Cn2cc(CCO)nn2)c(N)n1`, -15.62%.
